# Laboratory results as given in PubChem BioAssay AID602413 (Johns Hopkins Ion Channel Center, 2012).
# Screen size: about 1,200 compounds; about 150 (12%) were called active.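 The calls were made as follows: active = ratio at least 3 SD above the weak peptide control, stable starting fluorescence, no direct agonism earlier; inactive = the rest.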 Only a sample is shown.
# Target: Mas-related G-protein coupled receptor member X1 (Homo sapiens) (UniProt Q96LB2)
# Experiment: allosteric enhancers of human MrgX1 signaling – HEK293 cells, Fluo-4 calcium flux, confirmation (AID 602413);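 also: compound followed by low BAM8-22 agonist challenge near EC20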
# Conditions: MrgX1-HEK293, Fluo-4 calcium fluorescence, FDSS, at 10 µM; hits give high values
# Chain of Mas-related G-protein coupled receptor member X1 (Homo sapiens) (Q96LB2 whole entry, looked up): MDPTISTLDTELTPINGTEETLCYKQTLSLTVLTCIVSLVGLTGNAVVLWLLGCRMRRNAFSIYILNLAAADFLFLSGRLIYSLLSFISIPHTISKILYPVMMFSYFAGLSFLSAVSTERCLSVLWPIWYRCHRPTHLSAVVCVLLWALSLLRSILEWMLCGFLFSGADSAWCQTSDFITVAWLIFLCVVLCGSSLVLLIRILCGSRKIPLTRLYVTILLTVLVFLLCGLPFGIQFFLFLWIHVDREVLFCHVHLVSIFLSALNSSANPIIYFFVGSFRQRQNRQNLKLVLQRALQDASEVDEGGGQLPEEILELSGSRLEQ
row,Compound,activation (ratio percentage)
1,CCOc1ccc2nc(/N=C/c3nc(-c4ccccc4)oc3O)sc2c1,inactive
2,COc1cc(C)c(C)cc1S(=O)(=O)N1CCCc2ccccc21,12.4% (active)
3,COc1ccc(NC(=O)c2cc(-c3ccc(C)o3)nc3ccccc23)cc1,inactive
4,Cc1cccc(NC(=O)C(C)N2C(=O)C3C4CC(C(Br)C4Br)C3C2=O)c1 (stereo not drawn),11.6% (active)
5,Cc1ccnc(NC(=O)C(C)N2C(=O)c3ccccc3C2=O)c1 (stereo not drawn),inactive
6,Cc1nc2ccccc2cc1OCc1ccc(F)cc1,inactive
7,COCCNC(=O)C1CCN(S(=O)(=O)c2ccc3c(c2)OCCO3)CC1,inactive
8,CCc1ccc(N(CC(=O)Nc2sc3c(c2C(=O)OC)CCCC3)S(C)(=O)=O)cc1,inactive
9,CC1(C)CC2CC(C)(CN2c2ncnc3ccc(Br)cc23)C1 (stereo not drawn),29.4% (active)
10,Cc1ccc(-n2cnc3ncnc(-c4ccccc4)c32)cc1,inactive
11,Cc1ccc(S(=O)(=O)N(C)c2nc3ccccc3n3c(C(C)C)nnc23)cc1,27.8% (active)
12,CC(C)CC(=O)N/C(N)=N/c1nc2ccccc2s1,inactive
13,COc1ccc(Cc2nc(-c3ccccn3)no2)cc1OC,inactive
14,CCOc1ccc(NC(=O)N2CC=C(n3c(=O)[nH]c4ccccc43)CC2)cc1,inactive
15,Nc1ccc(Oc2ccc(Cl)cc2)cc1,inactive
16,Cc1cc2ncn(CCCCOc3ccccc3)c2cc1C,inactive
17,COc1ccc(Nc2nnc(C)c3ccccc23)cc1,inactive
18,Cc1c(C(=O)N2CCCc3ccccc32)sc2nc(-c3ccccc3)cn12,inactive
19,COc1ccc(C(=O)NC(=S)NC2CCCCC2)cc1,inactive
20,Cc1nonc1C1CCCN1Cc1nc(-c2ccc(F)cc2F)oc1C (stereo not drawn),inactive
21,O=C(Nc1cccc(Cl)c1)c1cncn1-c1ccc(F)cc1,inactive
22,Cc1ccc(OC(=O)c2cc3ccccc3o2)cc1,inactive
23,OCCn1c(-c2ccccc2)csc1=Nc1ccccc1,inactive
24,CCOCc1nnc(NC(=O)CCC2CCCCC2)s1,inactive
25,Nc1cc(OC(=O)c2ccccc2Br)nn1S(=O)(=O)c1ccccc1,inactive
26,Cc1ccc2c(C)c(C(=O)N(C)CCC3CCCCO3)oc2c1C (stereo not drawn),inactive
27,COc1ccc(C2SCCN2S(=O)(=O)c2ccccc2)cc1OC (stereo not drawn),inactive
28,COc1ccc(-c2cc(C(F)(F)F)nc(S(C)(=O)=O)n2)cc1OC,inactive
